Results from ChEMBL document CHEMBL3988442, “University of Dundee, Small-Polar-MMV Screening Library” (2021).
Out of some 48,000 compounds screened, about 13,000 (27%) showed an effect of 50% or more. This is one part of the list.

These molecules were tested on Wolbachia pipientis (assay: Anti-Wolbachia Cell-Based Screen). Conditions: 5 µM.
Format: functional
Design: scale not given: in the data most compounds retested in dose-response had high values
`CCN1CCN(C)C(=O)C12CCN(Cc1ccsc1)CC2.O=C(O)C(F)(F)F` was tested, and the “Percent Effect” value was -27.74%. In the case of `O=C(c1ccsc1)N1C[C@@H]2CCN(C(=O)c3cscn3)[C@@H]2C1`, the “Percent Effect” value is reported as 98.94%. In the case of `CCCN(Cc1cccnc1)Cc1ccc(C2CCCCO2)o1` (stereo unspecified), the “Percent Effect” value is reported as 8.313%. With `O=C(CN1CCOC(Cn2cccn2)C1)Nc1nncs1` (stereo unspecified) the “Percent Effect” value was -3.509%. `CC(=O)N1CC2(CCN(Cc3ccc(Cl)cc3)CC2)Cc2ccccc21` was tested, and the “Percent Effect” value was 118.6%. With `CC(C)C(=O)N1CCN(C(=O)c2cscn2)[C@H]2CS(=O)(=O)C[C@H]21` the “Percent Effect” value was 2.64%. `N[C@@H]1CCN(Cc2cccc(N3CCOCC3)c2)C[C@H]1O` was tested, and the “Percent Effect” value was -37.83%. With `Cc1ccc(N2CCCC(NCc3c(C)noc3C)C2)nn1` (stereo unspecified) the “Percent Effect” value was 115%. `Cn1ccnc1CN1CCN(c2ccc(C#N)cn2)CC1` was tested, and the “Percent Effect” value was -0.9775%. With `CC(C)=CCN1CC2(CCN(Cc3ncc[nH]3)CC2)CC1=O` the “Percent Effect” value was -7.691%. For `CCS(=O)(=O)N(C)c1ccc(C(=O)N2CCCC(C)C2)cc1` (stereo unspecified), the “Percent Effect” value was -1.245%. In the case of `Cc1nc(CN2CCCN(C(=O)COCC3CC3)CC2)cs1`, the “Percent Effect” value is reported as 18.11%. `O=S(=O)(Cc1ccccc1)NCC1CCCN(Cc2cccs2)C1` (stereo unspecified) was tested, and the “Percent Effect” value was -20.75%. For `CC(C)c1nnc2n1CCN(C(=O)CN1CCc3sccc3C1)C2`, the “Percent Effect” value was 4.372%. In the case of `O=C(NCCCOC1CCCCC1)C1NCCc2[nH]cnc21` (stereo unspecified), the “Percent Effect” value is reported as -2.739%. In the case of `NC(=O)c1ccc(-n2ccnc2C2CC2)cc1N1CCCC1`, the “Percent Effect” value is reported as 30.18%. `Cn1cc(N2CCCC(Nc3ccc4c(c3)NC(=O)CC4)C2=O)cn1` (stereo unspecified) was tested, and the “Percent Effect” value was -4.573%. In the case of `CC(CNC(=O)N1CCN(c2cnccn2)CC1)Cc1cccs1` (stereo unspecified), the “Percent Effect” value is reported as -7.53%. With `Cc1cccc(NC(=O)N2CCOCC(CN(C)C)C2)c1C` (stereo unspecified) the “Percent Effect” value was -12.45%. For `O=S1(=O)[C@@H](c2ccccc2)[C@H](CO)CN1C1CC1`, the “Percent Effect” value was 108.4%. For `CCC(Nc1nnnn1-c1ccccc1)C(=O)NCc1cccs1` (stereo unspecified), the “Percent Effect” value was -3.486%. For `Cc1nccc(C2CN(Cc3ccc(-c4ccccc4C(=O)O)o3)C2)n1`, the “Percent Effect” value was 137.2%. In the case of `C[C@@H]1CC[C@@H](C)N1C(=O)c1cc(COc2ccccc2)[nH]n1`, the “Percent Effect” value is reported as 96.55%. For `CC(=O)N1CCC(N2CCOC[C@H]2c2nc(-c3ccccc3)c[nH]2)CC1`, the “Percent Effect” value was -17.76%. With `O=C(CCC(=O)Nc1ccccc1)NCC(=O)c1ccc(F)cc1F` the “Percent Effect” value was -8.283%. `COCC(C)(CCO)NC(=O)Nc1cccc(Br)c1C` (stereo unspecified) was tested, and the “Percent Effect” value was 7.029%.
